Most compounds without a hit are left out; they make up all but 4% or so of the library.
HIF-2a block: inhibitors of HIF-2a. inhibition, % at 18.8 µM. 786-0 RCC cells HIF-2a reporter, luciferase luminescence, overnight. 0.72% of 360,000 active;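 active = inhibition of the luminescence signal of 40% or more relative to plate controls, in a single-dose primary screen at 18.75 µM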
LMP1 NFkB inh: reduces LMP1-driven NF-kappaB luciferase signal. LMP1-induced NF-kappaB luciferase reporter cells, luminescence. inhibition, % at 12.5 µM. 0.69% of 350,000 active; in the data active = inhibition above about 41%;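 also: 0% = neutral control wells and 100% = reference inhibitor control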
TROY NFkB inh: inhibitors of TROY-dependent NF-kB signaling; inhibition, % at 10 µM; AID 1347056; 0.98% of 360,000 active; Q293 LMP1-TROYcd NF-kB luciferase reporter, 4 h;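 active = compounds whose plate-normalised and pattern-corrected inhibition of the luciferase reporter signal at the single screening dose is 50% or more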
TWEAK-Fn14 inh: inhibitors of TWEAK-Fn14 interaction signaling; TWEAK-stimulated Fn14 reporter cells, luciferase luminescence, 8 h; inhibition, % at 10 µM; 2% of 360,000 active; AID 1159606; in the data active = inhibition above about 50%
Peg3 prom inh: Peg3 promoter activity inhibition; HeLa PEG-Prom luciferase reporter, luminescence, overnight; inhibition, % at 20 µM; 1.7% of 360,000 active;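 active = inhibition of at least 50% at 20 µM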
TRPM1 prom inh: MITF TRPM1 promoter inhibition in SK-MEL-5 cells; AID 488899; SK-MEL-5 TRPM1 promoter luciferase, 24 h; inhibition, % at 12.5 µM; 0.83% of 330,000 active;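 active = mean inhibition across replicates of 60% or more, whatever share of single replicates reaches that level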
The depositor's hits bear a star; ! = not confirmed by another sample.

What do the screens show for `COc1ccc2nc(N3CCCCC3)c(/C=C3\SC(=S)NC3=O)cc2c1`?
HIF-2a block: -17; LMP1 NFkB inh: -8; TROY NFkB inh: 64*; TWEAK-Fn14 inh: 21; Peg3 prom inh: 37; TRPM1 prom inh: 10

How did CCN(CC)CCNc1ccc(CO)c2sc3ccccc3c(=O)c12 do in these assays?
HIF-2a block: 43*; LMP1 NFkB inh: -5; TROY NFkB inh: -29; TWEAK-Fn14 inh: -50; Peg3 prom inh: 58*; TRPM1 prom inh: 29

How did COc1ccc(Nc2ccc3c(c2)=NC2(CCCCC2)[N+]=3[O-])cc1 do in these assays?
HIF-2a block: -50; LMP1 NFkB inh: inconclusive; TROY NFkB inh: -33; TWEAK-Fn14 inh: 8; Peg3 prom inh: 95*; TRPM1 prom inh: 86*

What do the screens show for `N#Cc1c(-c2ccc(Br)cc2)cc(-c2cccnc2)nc1N`?
HIF-2a block: 3; LMP1 NFkB inh: 3; TROY NFkB inh: 0; TWEAK-Fn14 inh: 7; Peg3 prom inh: 21; TRPM1 prom inh: -3

What do the screens show for `Cc1ccc(C(=O)Nc2ccc(N3CCN(C)CC3)cc2)cc1C`?
HIF-2a block: -43; LMP1 NFkB inh: 24; TROY NFkB inh: 57*; TWEAK-Fn14 inh: 75*; Peg3 prom inh: -71; TRPM1 prom inh: -5

How did Cc1cc(C)n2nc(-c3ccc(F)cc3)nc2n1 do in these assays?
HIF-2a block: -169; LMP1 NFkB inh: -10; TROY NFkB inh: -53; TWEAK-Fn14 inh: -15; Peg3 prom inh: -161; TRPM1 prom inh: -11

Results for Cc1ccc(-c2csc(NC(=O)CSc3nc4ccccc4c(=O)n3CCCN(C)C)n2)cc1 ?
HIF-2a block: -40; LMP1 NFkB inh: -19; TROY NFkB inh: -16; TWEAK-Fn14 inh: -31; Peg3 prom inh: 70*; TRPM1 prom inh: 40

How did CCCCC[C@@H](C)N1C[C@H](COCc2ccccc2)Oc2cc(N3CCC[C@H]3CO)ccc2S1(=O)=O do in these assays?
HIF-2a block: -3; TROY NFkB inh: -7; TWEAK-Fn14 inh: 2

Results for Cc1ccc(C(=O)Nc2cccc(C(=O)N/N=C/c3ccccc3F)c2)cc1 ?
HIF-2a block: -43; LMP1 NFkB inh: 59*; TROY NFkB inh: -30; TWEAK-Fn14 inh: -10; Peg3 prom inh: 15; TRPM1 prom inh: 6

What do the screens show for `COc1cc(NC(=O)c2cnc(N)o2)cc(C(=O)Nc2cccc(C(F)(F)F)c2)c1`?
HIF-2a block: -67; LMP1 NFkB inh: 26; TROY NFkB inh: 25; TWEAK-Fn14 inh: 57*!; Peg3 prom inh: 56*!; TRPM1 prom inh: 34

What do the screens show for `CCCCN(C)CCNC(=S)Nc1ccc2nc(N3CCN(CC)CC3)cc(C)c2c1`?
HIF-2a block: 16; LMP1 NFkB inh: -35; TROY NFkB inh: -6; TWEAK-Fn14 inh: -17; Peg3 prom inh: 63*; TRPM1 prom inh: 6

Results for Cc1ccc(C2=NN(C(=S)Nc3ccccc3)C(c3ccco3)C2)cc1 (stereo not given) ?
HIF-2a block: -206; LMP1 NFkB inh: -70; TROY NFkB inh: 57*; TWEAK-Fn14 inh: 48; Peg3 prom inh: -334; TRPM1 prom inh: -70

What do the screens show for `C/C(CC(=O)Nc1cccc(Cl)c1Cl)=N\NC(=O)c1ccccc1C`?
HIF-2a block: 8; LMP1 NFkB inh: 1; TROY NFkB inh: -24; TWEAK-Fn14 inh: -9; Peg3 prom inh: 3; TRPM1 prom inh: 4

How did Cc1cc(NC(=O)c2cc(-c3ccc(OC(C)C)cc3)nc3ccccc23)no1 do in these assays?
HIF-2a block: -58; LMP1 NFkB inh: -3; TROY NFkB inh: -32; TWEAK-Fn14 inh: -18; Peg3 prom inh: -105; TRPM1 prom inh: -36

Results for COc1cc(NS(=O)(=O)c2ccc(NC(C)=O)cc2)nc(OC)n1 ?
HIF-2a block: 5; LMP1 NFkB inh: 8; TROY NFkB inh: 3; TWEAK-Fn14 inh: 5; Peg3 prom inh: 8; TRPM1 prom inh: 12

Results for O=C(CNc1cccc(F)c1)N1CCc2ccccc2C1 ?
HIF-2a block: -241; LMP1 NFkB inh: -21; TROY NFkB inh: -44; TWEAK-Fn14 inh: -9; Peg3 prom inh: -300; TRPM1 prom inh: -75

What do the screens show for `O=C1CCc2cc(S(=O)(=O)NC3CCCCC3)ccc2N1`?
HIF-2a block: 8; LMP1 NFkB inh: -5; TROY NFkB inh: 6; TWEAK-Fn14 inh: 28; Peg3 prom inh: 103*; TRPM1 prom inh: -8

How did COc1ccc(NC(=O)CCCC(=O)NCCc2ccc(OC)c(OC)c2)cc1 do in these assays?
HIF-2a block: 17; LMP1 NFkB inh: 5; TROY NFkB inh: -13; TWEAK-Fn14 inh: 89*; Peg3 prom inh: 8; TRPM1 prom inh: 13
